Data reported in PubChem BioAssay (EPA / NIEHS).
“And” between values parts separate entries of the source, which are not always exact repeats. Equal values may be shown once. Results filed as inconclusive are left out. More than one record can exist for a structure, and the calls need not agree. The source made the active and inactive calls. How the source made its calls: active means hit-call score of the fitted dose curve at least 0.9, where 1 is the maximum; inconclusive means response in the unintended direction; inactive means score below 0.9.

Legend:
[1] = TOX21_p53_BLA_p2_viability: Viability Assessment in the Tox21 HCT-116 p53 Agonism Beta-lactamase Assay, Phase 2 (AID 2283591);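 further: compound exposure lasted 16 h at 37 °C; actives lower the ATP signal meaning cytotoxicity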
Procedure, shortened: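 HCT116 p53-bla cells, 4000/well, dosed after 5 h plating (217-fold dilution of DMSO stocks) and incubated 16 h at 37C. Viability taken as cellular ATP by CellTiter-Glo luminescence after 30 min RT; signal loss marks cytotoxicity.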

[2] = target: Cellular tumor antigen p53 (Homo sapiens) (UniProt P04637); assay: TOX21_p53_BLA_p2_ratio: Tox21 HCT-116 p53 Agonism Beta-lactamase Assay, Ratio, Phase 2 (AID 2283592)
Procedure, shortened: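 Human colon HCT116 cells with an inducible p53 beta-lactamase reporter are exposed to test chemicals for 16 h at 37C. Reporter induction is read as the 460/530 nm emission ratio after CCF4-AM loading, normalized to DMSO.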

[3] = TOX21_p53_BLA_p3_viability: Viability Assessment in the Tox21 HCT-116 p53 Agonism Beta-lactamase Assay, Phase 3 (AID 2283593);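 further: cells exposed to compound for 16 h before reading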
Procedure, shortened: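 HCT116 cells, 4000/well, dosed 5 h after plating by pin transfer (217-fold dilution from DMSO stock) and incubated 16 h at 37C, 5% CO2. Viability read as ATP luminescence with CellTiter-Glo after 30 min at room temperature.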

[4] = target: Cellular tumor antigen p53 (Homo sapiens) (UniProt P04637); assay: TOX21_p53_BLA_p3_ratio: Tox21 HCT-116 p53 Agonism Beta-lactamase Assay, Ratio, Phase 3 (AID 2283596)
Procedure, shortened: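 HCT116 p53-bla cells (4000/well) given compound in DMSO (217-fold dilution) after 5 h, incubated 16 h at 37C. CCF4-AM substrate 2 h at room temperature; 460/530 nm emission ratio, gain fitted against DMSO.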

[5] = ATG_XTT_Cytotoxicity: Cytotoxicity Assessment in the Attagene TRANS-FACTORIAL HepG2 Assay (AID 2283584)
Procedure, shortened: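 24 h chemical exposure of reporter-transfected HepG2; XTT signal loss vs DMSO indicates cytotoxicity.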

[6] = TOX21_p53_BLA_p4_viability: Viability Assessment in the Tox21 HCT-116 p53 Agonism Beta-lactamase Assay, Phase 4 (AID 2283597);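 further: hits lower the luminescence signal meaning cytotoxicity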
Procedure, shortened: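 Luminescent ATP readout (CellTiter-Glo, 30 min, room temperature) in the same wells as the p53 bla ratio. HCT116 cells were treated for 16 h at 37C with DMSO-dissolved compounds.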

[7] = target: Cellular tumor antigen p53 (Homo sapiens) (UniProt P04637); assay: TOX21_p53_BLA_p5_ratio: Tox21 HCT-116 p53 Agonism Beta-lactamase Assay, Ratio, Phase 5 (AID 2283599)
Procedure, shortened: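 HCT-116 p53-bla cells (4000/well) plated 5 h, dosed with compound (217-fold DMSO dilution) for 16 h at 37 C; CCF4-AM substrate 2 h at room temperature. Activity is the 460/530 nm emission ratio (405 nm excitation), fitted in gain-of-signal direction versus DMSO.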

Measured: AC50

Cellular tumor antigen p53 (Homo sapiens), sequence (P04637 whole entry, looked up): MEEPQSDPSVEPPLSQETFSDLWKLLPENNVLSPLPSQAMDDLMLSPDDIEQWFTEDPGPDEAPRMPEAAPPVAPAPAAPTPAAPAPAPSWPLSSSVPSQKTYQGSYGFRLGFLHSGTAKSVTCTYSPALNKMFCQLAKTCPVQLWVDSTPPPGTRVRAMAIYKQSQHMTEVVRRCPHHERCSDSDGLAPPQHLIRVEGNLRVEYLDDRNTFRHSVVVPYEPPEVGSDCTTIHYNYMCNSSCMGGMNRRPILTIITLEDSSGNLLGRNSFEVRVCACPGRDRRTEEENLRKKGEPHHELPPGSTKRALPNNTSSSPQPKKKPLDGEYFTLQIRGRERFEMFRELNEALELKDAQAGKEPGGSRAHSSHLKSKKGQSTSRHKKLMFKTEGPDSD

CC1COC(=O)O1 (configuration not stated)
inactive: [1] | [2] | [3] | [4]

C=CC(=O)OCCCCCC
not listed: [1] | [2]
inactive: all other assays above

CCCCCCCCCO
not listed: [1] | [7]
inactive: all other assays above

CCCCN(CCCC)CCCCCCN(CCCC)CCCC
inactive: [5] | [2] | [3] | [7]

CCO[Si](CC)(OCC)OCC
not listed: [5] | [7]
inactive: all other assays above

CC12CCC(C1)C(C)(C)C2O (configuration not stated)
inactive: [1] | [2] | [3] | [4]

CC(=O)CC(C)(C)C1CCCCC1
not listed: [1] | [3]
inactive: all other assays above

CC(=O)C1=C(C)[C@@H]2C[C@@]3(C1)[C@H](C)CC[C@H]3C2(C)C
inactive: [5] | [3] | [4] | [7]

O=S(=O)(O)c1cc(S(=O)(=O)O)c2c(N=Nc3ccccc3)c(O)ccc2c1
not listed: [5] | [7]
inactive: all other assays above

OCCCO
inactive: [5] | [7]

CC(C)(O)CCc1ccccc1
inactive: [5] | [2] | [7]

CC(=O)c1ccc2ccccc2c1
inactive: [5] | [2] | [6] | [7]

O=C(OCc1ccccc1)c1ccccc1O
not listed: [1] | [4]
inactive: all other assays above

CC(=O)OC(C)(C)C
inactive: [1] | [2] | [3]

CC(=O)CCc1ccc(O)cc1
not listed: [1] | [3]
inactive: all other assays above

CN1CCc2cccc3c2[C@H]1Cc1ccc(O)c(O)c1-3
active: [2] 56.6 µM | [6] 35.5 µM and 44.9 µM | [7] 86.8 µM
inactive: [1] | [2] | [3] | [4] | [6] | [7]

CC(=O)Oc1c(C)c(C)c2c(c1C)CC[C@@](C)(CCC[C@H](C)CCC[C@H](C)CCCC(C)C)O2
not listed: [5]
inactive: all other assays above

CCCCCC(=O)O[C@]1(C(C)=O)CC[C@H]2[C@@H]3CCC4=CC(=O)CC[C@]4(C)[C@H]3CC[C@@]21C
not listed: [5]
inactive: all other assays above

[O-]/[N+](=N\O)c1ccccc1
not listed: [5]
inactive: all other assays above

CC(CO)c1ccccc1 (configuration not stated)
not listed: [5]
inactive: all other assays above

CCC(C)(C)C1CCC(=O)CC1
inactive: [1] | [2] | [3] | [7]

CC(C)COC(=O)c1ccccc1
not listed: [5] | [6]
inactive: all other assays above

CC(C)(CO)CO
not listed: [5]
inactive: all other assays above

CCCCCCCCCCCCS
not listed: [4] | [5]
inactive: all other assays above

COc1ccc(OC)cc1
not listed: [5]
inactive: all other assays above

CC(=O)CCC=C(C)CCC=C(C)C
not listed: [3] | [5]
inactive: all other assays above

CCCCOCCOC(=O)c1ccccc1C(=O)OCCOCCCC
not listed: [5] | [7]
inactive: all other assays above

CC(C)C(=O)OCC=Cc1ccccc1
not listed: [3] | [5]
inactive: all other assays above

O=S(=O)(O)c1cc(O)c(O)c(S(=O)(=O)O)c1
inactive: [1] | [2] | [3] | [6]

COc1ccc2[nH]cc(CCNC(C)=O)c2c1
not listed: [5]
inactive: all other assays above

CC(C)Cc1ccc(C(C)C(=O)O)cc1 (configuration not stated)
not listed: [4] | [5]
inactive: all other assays above

C=CCOC(=O)/C=C\C(=O)OCC=C
not listed: [5] | [6]
inactive: all other assays above

C1=COCCC1
inactive: [1] | [2] | [4]

CCCCCC1C(=O)CCC1CC(=O)OC (configuration not stated)
not listed: [5] | [6]
inactive: all other assays above

CC(O)CNCC(C)O (configuration not stated)
not listed: [5]
inactive: all other assays above

NC(=O)c1cnccn1
not listed: [5] | [6]
inactive: all other assays above

CCCC(O)C(CC)CO (configuration not stated)
not listed: [5]
inactive: all other assays above

O=[N+]([O-])c1cc(N(CCO)CCO)ccc1NCCO
not listed: [5] | [7]
inactive: all other assays above

CCC(C)COC(=O)CC(C)C (configuration not stated)
inactive: [1] | [2] | [3] | [7]
active: [6] 46.1 µM
